Source: PubChem
Prx2 Sm inh: Schistosoma Mansoni Peroxiredoxins (Prx2) | Schistosoma mansoni peroxiredoxin 2 (Prx2) | S. mansoni Prx2 activity coupled to TGR/GSH (TGR is thioredoxin glutathione reductase), NADPH fluorescence loss, qHTS | Potency, µM | 65,000 compounds, 0.07% hits | AID 448, 2006
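qHTS, coupled TGR/Prx2 format; 15 min compound preincubation at RT; reaction started with H2O2 (2.5 mM aliquot); kinetic NADPH fluorescence decrease, ex 365/em 450 nm.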
AmpC inh no det: Promiscuous and Specific Inhibitors of AmpC Beta-Lactamase (assay without detergent). AmpC nitrocefin hydrolysis, absorbance 480 nm, no detergent. Potency, µM (series often up to 28.7 µM). 71,000 compounds, 1.8% hits. AID 585, 2007
Target sequence (P00811 whole entry, looked up): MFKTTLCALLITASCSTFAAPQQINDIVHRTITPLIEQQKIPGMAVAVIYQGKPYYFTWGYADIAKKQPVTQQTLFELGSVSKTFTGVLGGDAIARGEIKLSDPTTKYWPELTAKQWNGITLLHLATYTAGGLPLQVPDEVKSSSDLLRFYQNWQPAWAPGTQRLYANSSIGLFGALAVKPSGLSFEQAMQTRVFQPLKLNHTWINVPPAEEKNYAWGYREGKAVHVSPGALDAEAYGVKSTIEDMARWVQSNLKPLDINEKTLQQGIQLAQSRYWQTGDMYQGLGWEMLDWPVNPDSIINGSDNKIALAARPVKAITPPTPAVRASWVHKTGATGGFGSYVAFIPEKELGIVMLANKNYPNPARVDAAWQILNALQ
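AmpC in 20 mM phosphate buffer pH 7.0 was preincubated 15 min at room temperature with compounds. Nitrocefin (800 uM stock) was then added and hydrolysis followed at 480 nm every 20 s for 4 min.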
LT uptake inh: qHTS Assay for Anthrax Lethal Toxin Internalization. 70,000 compounds, 0.67% hits. Potency, µM (series often up to 40 µM), actives largely listed as inhibitors. Cells, anthrax lethal toxin internalization, FRET ratio (460/530); note: nearly all actives have a fitted effect of over 50% in size
AmpC inh det: Promiscuous and Specific Inhibitors of AmpC Beta-Lactamase (assay with detergent); P00811; purified AmpC, nitrocefin hydrolysis with detergent; Potency, µM (titrated, usually from 28.7 µM); 71,000 compounds, 0.09% hits; active = well fitted curve in the direction sought with a large enough effect; inconclusive = small, poorly fitted or top-dose-only effect
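E. coli AmpC (5.3 nM) in 20 mM phosphate pH 7.0 with 0.01% Triton X-100, preincubated 15 min RT with compound; nitrocefin (2 uL of 800 uM stock) hydrolysis followed by 480 nm absorbance every 20 s over 4 min.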
Numbers stand for hits; . = inactive; ? = inconclusive; / = not tested or not shown; ! = not active in a repeat; [ ] = remark or other dose. This is a sample that favours compounds with a hit; in the whole collection about 2.6% have one here. Unless noted, calls come from the whole dose curve.

SMILES	Prx2 Sm inh	AmpC inh no det	LT uptake inh	AmpC inh det
Cc1noc(C)c1C(=O)N1CCC2(CCCN(c3ccccn3)C2)CC1	.	.	.	.
CCNc1sc(C(=O)c2cccs2)c(N)c1-c1nc2ccccc2s1	.	0.02µM	?	.
Cc1cccc(NC(=O)C2CCN(S(=O)(=O)c3cccc4nsnc34)CC2)n1	.	.	.	.
Cc1c(C2CCN(CCc3ccccc3)CC2)noc1-c1ccc(Cl)cc1	.	.	?	.
Cc1cccc(CNc2cc(-c3ccccc3C)ncn2)c1	.	.	.	.
N#CC1=C(N)Oc2cc(O)ccc2C1c1cccs1 (stereo not drawn)	/	.	.	.
CCCN(CCC)CCCNC(=O)c1cc2c(=O)n(C)c3ccccc3c2n1C	.	.	3.16µM	.
COc1ccc(C2CC(c3ccccc3C)n3nc(N)nc3N2)cc1 (stereo not drawn)	.	3.98µM[single pt active]	.	.
CCC(Sc1nccn1C)C(=O)Nc1nnc(C)s1 (stereo not drawn)	.	4µM[single pt active]	.	.
Nc1cc(C(=O)O)c(O)c(S(=O)(=O)O)c1	/	.	?	.
Cc1ccnc(SCC(=O)Nc2oc(-c3ccccc3)c(-c3ccccc3)c2C#N)n1	.	?	?	.
c1cncc(-c2cncnc2-n2ccnc2)c1	.	.	.	.
CCOc1ccc(C2C(C#N)=C(N)SC(N)=C2C#N)cc1OCC	.	.	.	.
C[C@@H]1CCC/C=C\[C@H]2C[C@H](O)C[C@@H]2[C@H](O)/C=C\C(=O)O1	.	.	?	.
O=S(=O)(c1ccccc1)N1CCC[C@@]2(CCN(c3cccc(-c4ccccc4)c3)C2)C1	.	.	.	.
C=CCn1c(SCCCC)nc(O)cc1=O	.	3.98µM[single pt active]	.	.
S=C(S)O[C@@H]1C[C@@H]2C[C@H]1[C@@H]1CCC[C@H]21	.	15.8µM!	?	15.8µM!
CCOC(=O)c1c(C)n(C)c2ccc(OCC(O)Cn3nc(C)c(Br)c3C)cc12 (stereo not drawn)	.	.	10µM	.
C=C(C)[C@@H]1CN[C@H](C(=O)O)[C@H]1CC(=O)O	.	.	.	.
c1ccc(Cn2nnnc2C(c2ccccc2)N2CCN(c3nc4ccccc4s3)CC2)cc1 (stereo not drawn)	.	.	.	.
CC(C)c1cc(C(=O)Nc2cc(Cl)ccc2O)no1	.	.	?	.
Cc1c(-c2ccc(O)cc2)nn(-c2ccc(O)cc2)c1-c1ccc(OCCN2CCCCC2)cc1	.	.	15.8µM	.
COc1ccc(S(=O)(=O)Cc2ccc(C(=O)N3CCOCC3)o2)cc1	.	4µM[single pt active]	.	.
Cn1nc(-c2ccc(Cl)cc2)c2cc(C(=O)N3CCN(c4ccccc4)CC3)sc21	.	3.98µM[single pt active]	?	.
COc1ccc2[nH]cc(CCNc3ncnc4ccc(-c5ccccc5OC)cc34)c2c1	.	.	10µM	.
SMILES	Prx2 Sm inh	AmpC inh no det	LT uptake inh	AmpC inh det
O=C(NCCN1CCc2ccccc2C1)Nc1ccc(F)cc1	.	4µM[single pt active]	?	.
CS(=O)(=O)c1ccc(/C=N\NC(N)=S)cc1	.	.[5.75 µM]	.[8 µM]	.[5.75 µM]
N#Cc1c(NC(=O)CSc2n[nH]c(Cc3ccccc3)n2)oc(-c2ccccc2)c1-c1ccccc1	.	10µM	?	.
COc1ccc(-c2nnc(NC(=O)c3ccc(S(=O)(=O)N4CCCc5ccccc54)cc3)o2)cc1	.	13µM	.	.
NC(=O)CI	?	13µM	.	.
O=C(NCCN1CCOCC1)c1cc(-c2ccc(Cl)cc2)on1	.	.	?	.
CC1(C)S[C@@H]2[C@H](NC(=O)[C@H](C(=O)O)c3ccsc3)C(=O)N2[C@H]1C(=O)O	.	4µM	.[3.58 µM]	5µM
CCN(CC)CCO[C@H]1CC[C@@]2(C)C(=CC[C@@H]3[C@H]2CC[C@]2(C)C(=O)CC[C@H]32)C1	.	.	25µM	.
O=c1c2ccccc2nc(SCc2nnc(-c3ccccc3Br)o2)n1-c1ccccc1	.	20µM	.	.
COc1ccc2c(c1)OC13CCN(C)CC1C2C(C(=O)c1ccc(F)cc1)C(=O)N3 (stereo not drawn)	.	3.98µM[single pt active]	.	.
COc1ccccc1-c1nnc(SCC(=O)Nc2c(Cl)cccc2Cl)o1	.	.	.	.
O=c1[nH]c2[nH]c(=S)[nH]c(=S)c2[nH]1	.	.[5.75 µM]	.[8 µM]	.[5.75 µM]
Cc1ccc(C(=O)CC(C(=O)O)n2cccn2)cc1 (stereo not drawn)	.	.	.	.
Cn1c(=O)c(-c2ccc(Cl)cc2)nc2cnc(Oc3cccc(Cl)c3)nc21	.	.	?	.
CC(C)CN(CC(C)C)c1nnc(N)s1	.	3.98µM[single pt active]	.	.
COc1cccc(Nc2ncc3nc(CCc4ccccc4)c(=O)n(C)c3n2)c1	.	.	?	.
COc1ccc2cc3cc(C(=O)NCCc4ccc(OC)c(OC)c4)oc3nc2c1	.	.	12.6µM	.
CCc1ccc(NC(=O)NCCN2CCc3ccccc3C2)cc1	.	.	.	.
CCCC/C=C/C(NC(=O)c1ccc(C(F)(F)F)cc1)c1ccccc1 (stereo not drawn)	.	16µM[single pt active]	.	.
Cc1ccc(S(=O)(=O)CC(=O)Nc2ccc(S(=O)(=O)Nc3onc(C)c3C)cc2)cc1	.	.	.	.
CCn1c2ccccc2c2nnc(SCCCn3c(=O)[nH]c4ccccc43)nc21	/	.	7.94µM	.
CC[C@]1(OC(=O)CN)C(=O)OCc2c1cc1n(c2=O)Cc2cc3ccccc3nc2-1	.	.[5.75 µM]	.[8 µM]	.[5.75 µM]
N#CCSc1nc2scc(-c3cccs3)c2c(=O)n1CCc1ccccc1	.	7.94µM	.	.
CCN1CCN(C(=O)N[C@H](C(=O)N[C@@H]2C(=O)N3[C@@H]2SC(C)(C)[C@@H]3C(=O)O)c2ccccc2)C(=O)C1=O	.	?	.[3.58 µM]	?
O=C(CSc1nnc(Cc2cc(=O)[nH]c(=O)[nH]2)n1-c1ccccc1)N1CCCC1	.	.	.	.
SMILES	Prx2 Sm inh	AmpC inh no det	LT uptake inh	AmpC inh det
NCc1ccccc1CC(=O)N[C@@H]1C(=O)N2C(C(=O)O)=C(CSc3nnnn3CC(=O)O)CS[C@@H]12	.	.	.[3.58 µM]	.
COc1cccc(-n2c(Cc3cc(=O)[nH]c(=O)[nH]3)nnc2SCC(=O)N2CCCCCC2)c1	.	3.98µM[single pt active]	.	.
CCCCn1c(NCc2ccccc2O)nc2ccccc21	.	3.98µM[single pt active]	.	.
CC(=O)[O-].CC(=O)[O-].O.O.[Cd+2]	/	.	.	.
O=C(Cn1c(NCCCO)nc2ccccc21)c1cccs1	.	3.16µM[single pt active]	.	.
O=C(CSc1nnc(Cc2cc(=O)[nH]c(=O)[nH]2)n1-c1ccccc1)N1CCCCC1	.	3.16µM[single pt active]	.	.
COc1ccccc1-c1nc(NC2CC2)c2ccccc2n1	.	.	.	.
COc1ccc(CNc2ccnc(-c3ccccc3C(F)(F)F)n2)c(OC)c1	.	.	.	.
COc1cccc(NC(=O)c2oc3ccccc3c2NC(=O)C(C)(C)C)c1	.	.	12.6µM	.
O=C(Nc1nccs1)C1CCN(S(=O)(=O)c2cccnc2)CC1	.	.	.	.
CO/N=C(\C(=O)N[C@@H]1C(=O)N2C(C(=O)O)=C(COC(N)=O)CS[C@@H]12)c1ccco1	.	0.0398µM	?	0.0794µM
